DUSP3 inh: blocks human VHR1 dual specificity phosphatase | recombinant VHR phosphatase, pNPP absorbance | P51452 | 290,000 compounds, 0.52% hits | AID 1654 | inhibition, % at 13.3 µM; in the data active means inhibition above about 50%
SARS 3CLpro inh: SARS-CoV 3CLpro protease inhibition | P0C6X7 | recombinant SARS-CoV 3CLpro, quenched FRET peptide cleavage | inhibition, % at 6 µM | 290,000 compounds, 0.14% hits | AID 1706; in the data active means inhibition above about 12%
Vc quorum ag: inducers of Vibrio cholerae quorum light production without autoinducers; V. cholerae BH1578 lux reporter, luminescence, 6 h; activation, % at 18.7 µM; 350,000 compounds, 0.16% hits; AID 588436; in the data active means activation mostly above about 9.7%, no sharp cut-off
TcdB inh: blocks C. difficile toxin B glycohydrolase activity; AID 652162; inhibition, % at 9.99 µM; 350,000 compounds, 0.24% hits; P18177; TcdB glycohydrolase enzymatic assay, plate reader; in the data active means inhibition above about 10%
CCHF vOTU inh-1: blocks the CCHF virus ovarian tumor domain protease. CCHFV vOTU protease, Pep-AMC fluorescence. inhibition, % at 11.5 µM. 370,000 compounds, 0.55% hits. AID 651958
SSB-PriA inh: blocks PriA binding to SSB C-terminal tail; inhibition, % at 33 µM; 430,000 compounds, 0.6% hits; AlphaScreen SSBct-PriA binding, biotinylated peptide; in the data active means inhibition mostly above about 37%, no sharp cut-off; inactive means mostly below about 20%
CCHF vOTU inh-2: confirmation of CCHF virus vOTU protease inhibitors; shares compounds with CCHF vOTU inh-1; Recombinant CCHFV vOTU, Pep-AMC fluorescence; inhibition, % at 11.5 µM; 1,900 compounds, 17% hits; AID 686976
Each line names hits and unclear results; the compound was inactive in the other large screens (follow-up assays come after a bar, where shown); ! = not confirmed by another sample. A selection: hits, their analogues and other compounds. The true share with any hit is near 1.3%. Unless noted, no stated cut-off is given here; in the data, active means inhibition above about 30%; inactive means the rest.

Nc1cnn(Cc2ccccc2F)c1	CCHF vOTU inh-1 34 | CCHF vOTU inh-2 inactive
O=S(=O)(Cc1ccccc1Cl)NCC1CCN(c2ccccn2)CC1	none (no result: DUSP3 inh, SARS 3CLpro inh, Vc quorum ag, TcdB inh, CCHF vOTU inh-1)
Cc1noc(NS(=O)(=O)c2ccc(NS(=O)(=O)c3ccc(C(C)(C)C)cc3)cc2)c1C	CCHF vOTU inh-1 30 (no result: DUSP3 inh, SARS 3CLpro inh, SSB-PriA inh) | CCHF vOTU inh-2 inactive
O=C1c2ccccc2C(=O)N1CC1=NCCc2ccccc21	CCHF vOTU inh-1 39 (no result: TcdB inh) | CCHF vOTU inh-2 inactive
CCOCCCNC1=C(Cl)C(=O)c2ccccc2C1=O	CCHF vOTU inh-1 46.5 | CCHF vOTU inh-2 59.6
CNC(=S)N/N=C(\C)c1ccccc1	none (no result: SSB-PriA inh)
Cc1ccccc1-c1nc(C)c(CNC(=O)Cn2cncn2)s1	none (no result: DUSP3 inh, SARS 3CLpro inh, Vc quorum ag, TcdB inh, CCHF vOTU inh-1)
FC(F)(F)Oc1ccc(NC2=NCCCS2)cc1	CCHF vOTU inh-1 44.3 | CCHF vOTU inh-2 inactive
COc1ccccc1-c1sc2cc3c(cc2c1-c1ccc(O)cc1)OCO3	CCHF vOTU inh-1 30 (no result: DUSP3 inh, SARS 3CLpro inh) | CCHF vOTU inh-2 inactive
COc1ccc(C(=O)NC(=S)Nc2cccc3cc(O)ccc23)cc1OC	CCHF vOTU inh-1 31 | CCHF vOTU inh-2 inactive
FC(F)(F)c1cccc(NC2=NCCCS2)c1	none
COc1ccc2cc([C@H](C)C(=O)OCc3cn(CC(=O)c4ccc(O)cc4)nn3)ccc2c1	none (no result: DUSP3 inh, SARS 3CLpro inh)
COc1cc(NCCCCCCN)c2ncccc2c1OC	CCHF vOTU inh-1 102 (no result: DUSP3 inh, SARS 3CLpro inh, Vc quorum ag) | CCHF vOTU inh-2 94
O=C(Nc1cccc(-c2cn3ccsc3n2)c1)c1cc(N2CCCC2)ncn1	none (no result: DUSP3 inh, SARS 3CLpro inh, Vc quorum ag, TcdB inh, CCHF vOTU inh-1)
COc1cc(C=NNC(=O)c2c(C)nc3ccc(Cl)cn23)cc(OC)c1OC	none (no result: DUSP3 inh, SARS 3CLpro inh, Vc quorum ag, TcdB inh, CCHF vOTU inh-1)
O=C1C(Cl)=C(NCCN2CCOCC2)C(=O)c2ccccc21	CCHF vOTU inh-1 43.4 | CCHF vOTU inh-2 62.1
O=S(=O)(c1cccc(NC(=S)N2CCN(c3ccccc3F)CC2)c1)C(F)F	none
O=C1C(Cl)=C(NCCCN2CCOCC2)C(=O)c2ccccc21	none (no result: DUSP3 inh, SARS 3CLpro inh)
Nc1ncnc2oc(-c3ccco3)c(-c3ccco3)c12	CCHF vOTU inh-1 34 (no result: TcdB inh) | CCHF vOTU inh-2 inactive
COc1cc(NC(=O)NCCN2CCC(c3cccs3)CC2)cc(OC)c1	none (no result: DUSP3 inh, SARS 3CLpro inh, Vc quorum ag, TcdB inh, CCHF vOTU inh-1)
COc1ccc(CCS(=O)(=O)Nc2ccc3c(c2)N(C(=O)C2CC2)CC3)cc1	none (no result: DUSP3 inh, SARS 3CLpro inh, Vc quorum ag, TcdB inh, CCHF vOTU inh-1)
CCC12CCCN3CCc4c(n(c5ccccc45)C(O)(C(=O)OC)C1)C32 (stereo unspecified)	CCHF vOTU inh-1 41.8 | CCHF vOTU inh-2 inactive
Nc1cc([N+](=O)[O-])cc2oc(-c3ccccc3)cc12	CCHF vOTU inh-1 32 | CCHF vOTU inh-2 inactive
O=C(c1ccco1)N1CC(S(=O)(=O)C2CCCCC2)C1	none (no result: DUSP3 inh, SARS 3CLpro inh, Vc quorum ag, TcdB inh, CCHF vOTU inh-1)
CCc1ccc(S(=O)(=O)Nc2ccc(O)c3ccccc23)cc1	CCHF vOTU inh-1 62 (no result: DUSP3 inh) | CCHF vOTU inh-2 inactive
CC1(Cc2ccc(C(F)(F)F)o2)C(=O)Nc2ccc(-c3cccc(C(F)(F)F)c3)cc21 (stereo unspecified)	CCHF vOTU inh-1 35.8 (no result: DUSP3 inh, SARS 3CLpro inh, SSB-PriA inh) | CCHF vOTU inh-2 inactive
COc1cc(NCCCC(C)N)c2ncccc2c1 (stereo unspecified)	CCHF vOTU inh-1 65, SSB-PriA inh 49 (no result: DUSP3 inh, TcdB inh) | CCHF vOTU inh-2 108
O=C(NCC(O)(c1ccco1)C1CC1)c1cc(-c2ccccc2)on1 (stereo unspecified)	none (no result: DUSP3 inh, SARS 3CLpro inh, Vc quorum ag, TcdB inh, CCHF vOTU inh-1)
O=S(=O)(Nc1ccc(O)c2ccccc12)c1ccc(F)cc1	CCHF vOTU inh-1 81 (no result: DUSP3 inh, SARS 3CLpro inh) | CCHF vOTU inh-2 inactive
Cc1ccc(S(=O)(=O)N2[C@@H](c3ccc(Cl)cc3)C(C(=O)O)=C[C@H]2CC2CCCC2)cc1	CCHF vOTU inh-1 31 (no result: DUSP3 inh, SARS 3CLpro inh) | CCHF vOTU inh-2 inactive

Screens: PubChem BioAssay, several laboratories
